Data taken from the supplement of paper PMC10849652.
The full data set covers some 8,800 targets. This sample favours those with a hit. About 0.5% of all pairs of compound and target were hits.

Sequence of UniProt Q9Y6B6 (Q9Y6B6 whole entry, looked up): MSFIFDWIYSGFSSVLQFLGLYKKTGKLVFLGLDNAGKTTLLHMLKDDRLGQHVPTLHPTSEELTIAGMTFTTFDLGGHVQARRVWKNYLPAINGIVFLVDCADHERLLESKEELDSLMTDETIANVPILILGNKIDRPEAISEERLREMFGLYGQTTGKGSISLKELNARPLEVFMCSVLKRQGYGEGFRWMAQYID
Sequence of UniProt Q96DM3 (Q96DM3 whole entry, looked up): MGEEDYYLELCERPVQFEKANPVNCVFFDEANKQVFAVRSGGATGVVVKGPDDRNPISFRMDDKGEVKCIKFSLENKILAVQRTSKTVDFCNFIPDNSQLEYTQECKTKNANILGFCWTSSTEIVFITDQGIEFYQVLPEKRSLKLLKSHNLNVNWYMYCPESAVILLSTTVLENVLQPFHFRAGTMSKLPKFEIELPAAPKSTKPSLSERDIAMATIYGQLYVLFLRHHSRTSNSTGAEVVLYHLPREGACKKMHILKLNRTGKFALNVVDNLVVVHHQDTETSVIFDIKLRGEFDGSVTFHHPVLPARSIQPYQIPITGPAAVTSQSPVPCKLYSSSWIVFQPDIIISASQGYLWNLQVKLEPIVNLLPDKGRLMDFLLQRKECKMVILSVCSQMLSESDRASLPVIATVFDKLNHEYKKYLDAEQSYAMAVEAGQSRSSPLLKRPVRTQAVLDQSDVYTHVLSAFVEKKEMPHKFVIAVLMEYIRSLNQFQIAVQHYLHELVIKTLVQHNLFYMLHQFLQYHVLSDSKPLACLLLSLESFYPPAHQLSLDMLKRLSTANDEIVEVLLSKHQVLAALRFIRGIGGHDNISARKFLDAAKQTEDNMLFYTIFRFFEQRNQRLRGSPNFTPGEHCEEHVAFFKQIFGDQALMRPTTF
Sequence of UniProt Q99574 (Q99574 whole entry, looked up): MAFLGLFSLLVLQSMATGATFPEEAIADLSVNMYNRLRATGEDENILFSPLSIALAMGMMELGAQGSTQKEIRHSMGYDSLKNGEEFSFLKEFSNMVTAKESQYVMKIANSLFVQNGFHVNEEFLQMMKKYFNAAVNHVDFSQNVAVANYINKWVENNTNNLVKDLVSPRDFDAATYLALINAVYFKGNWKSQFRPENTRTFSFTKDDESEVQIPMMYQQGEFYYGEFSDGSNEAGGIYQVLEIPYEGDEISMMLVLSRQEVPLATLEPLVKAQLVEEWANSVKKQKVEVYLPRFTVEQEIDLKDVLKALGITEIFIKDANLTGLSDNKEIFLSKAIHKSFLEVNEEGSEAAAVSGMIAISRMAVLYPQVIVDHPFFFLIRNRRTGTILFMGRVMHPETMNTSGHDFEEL
Sequence of UniProt P23443 (P23443 whole entry, looked up): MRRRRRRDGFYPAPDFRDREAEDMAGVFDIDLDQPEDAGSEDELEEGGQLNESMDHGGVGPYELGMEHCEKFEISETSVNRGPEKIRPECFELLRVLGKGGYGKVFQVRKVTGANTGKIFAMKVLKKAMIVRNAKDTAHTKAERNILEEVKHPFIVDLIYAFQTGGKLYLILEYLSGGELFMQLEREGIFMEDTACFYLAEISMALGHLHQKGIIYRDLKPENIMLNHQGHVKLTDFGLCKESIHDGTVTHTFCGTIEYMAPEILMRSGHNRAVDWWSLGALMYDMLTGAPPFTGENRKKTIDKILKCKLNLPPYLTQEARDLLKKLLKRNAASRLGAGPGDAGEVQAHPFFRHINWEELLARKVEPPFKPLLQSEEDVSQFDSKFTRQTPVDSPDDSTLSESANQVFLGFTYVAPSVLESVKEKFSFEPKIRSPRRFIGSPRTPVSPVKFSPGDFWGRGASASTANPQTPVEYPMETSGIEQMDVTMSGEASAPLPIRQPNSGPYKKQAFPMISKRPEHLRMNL
Sequence of UniProt O75880 (O75880 whole entry, looked up): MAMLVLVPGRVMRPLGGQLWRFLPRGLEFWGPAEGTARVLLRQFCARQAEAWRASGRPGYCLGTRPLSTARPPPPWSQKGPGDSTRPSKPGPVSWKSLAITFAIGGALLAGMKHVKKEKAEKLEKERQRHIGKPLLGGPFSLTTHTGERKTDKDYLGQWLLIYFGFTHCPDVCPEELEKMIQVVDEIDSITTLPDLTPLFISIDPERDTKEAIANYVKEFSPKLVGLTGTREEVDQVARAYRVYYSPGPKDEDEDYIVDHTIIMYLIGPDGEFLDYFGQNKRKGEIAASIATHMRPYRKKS
Sequence of UniProt O95248 (O95248 whole entry, looked up): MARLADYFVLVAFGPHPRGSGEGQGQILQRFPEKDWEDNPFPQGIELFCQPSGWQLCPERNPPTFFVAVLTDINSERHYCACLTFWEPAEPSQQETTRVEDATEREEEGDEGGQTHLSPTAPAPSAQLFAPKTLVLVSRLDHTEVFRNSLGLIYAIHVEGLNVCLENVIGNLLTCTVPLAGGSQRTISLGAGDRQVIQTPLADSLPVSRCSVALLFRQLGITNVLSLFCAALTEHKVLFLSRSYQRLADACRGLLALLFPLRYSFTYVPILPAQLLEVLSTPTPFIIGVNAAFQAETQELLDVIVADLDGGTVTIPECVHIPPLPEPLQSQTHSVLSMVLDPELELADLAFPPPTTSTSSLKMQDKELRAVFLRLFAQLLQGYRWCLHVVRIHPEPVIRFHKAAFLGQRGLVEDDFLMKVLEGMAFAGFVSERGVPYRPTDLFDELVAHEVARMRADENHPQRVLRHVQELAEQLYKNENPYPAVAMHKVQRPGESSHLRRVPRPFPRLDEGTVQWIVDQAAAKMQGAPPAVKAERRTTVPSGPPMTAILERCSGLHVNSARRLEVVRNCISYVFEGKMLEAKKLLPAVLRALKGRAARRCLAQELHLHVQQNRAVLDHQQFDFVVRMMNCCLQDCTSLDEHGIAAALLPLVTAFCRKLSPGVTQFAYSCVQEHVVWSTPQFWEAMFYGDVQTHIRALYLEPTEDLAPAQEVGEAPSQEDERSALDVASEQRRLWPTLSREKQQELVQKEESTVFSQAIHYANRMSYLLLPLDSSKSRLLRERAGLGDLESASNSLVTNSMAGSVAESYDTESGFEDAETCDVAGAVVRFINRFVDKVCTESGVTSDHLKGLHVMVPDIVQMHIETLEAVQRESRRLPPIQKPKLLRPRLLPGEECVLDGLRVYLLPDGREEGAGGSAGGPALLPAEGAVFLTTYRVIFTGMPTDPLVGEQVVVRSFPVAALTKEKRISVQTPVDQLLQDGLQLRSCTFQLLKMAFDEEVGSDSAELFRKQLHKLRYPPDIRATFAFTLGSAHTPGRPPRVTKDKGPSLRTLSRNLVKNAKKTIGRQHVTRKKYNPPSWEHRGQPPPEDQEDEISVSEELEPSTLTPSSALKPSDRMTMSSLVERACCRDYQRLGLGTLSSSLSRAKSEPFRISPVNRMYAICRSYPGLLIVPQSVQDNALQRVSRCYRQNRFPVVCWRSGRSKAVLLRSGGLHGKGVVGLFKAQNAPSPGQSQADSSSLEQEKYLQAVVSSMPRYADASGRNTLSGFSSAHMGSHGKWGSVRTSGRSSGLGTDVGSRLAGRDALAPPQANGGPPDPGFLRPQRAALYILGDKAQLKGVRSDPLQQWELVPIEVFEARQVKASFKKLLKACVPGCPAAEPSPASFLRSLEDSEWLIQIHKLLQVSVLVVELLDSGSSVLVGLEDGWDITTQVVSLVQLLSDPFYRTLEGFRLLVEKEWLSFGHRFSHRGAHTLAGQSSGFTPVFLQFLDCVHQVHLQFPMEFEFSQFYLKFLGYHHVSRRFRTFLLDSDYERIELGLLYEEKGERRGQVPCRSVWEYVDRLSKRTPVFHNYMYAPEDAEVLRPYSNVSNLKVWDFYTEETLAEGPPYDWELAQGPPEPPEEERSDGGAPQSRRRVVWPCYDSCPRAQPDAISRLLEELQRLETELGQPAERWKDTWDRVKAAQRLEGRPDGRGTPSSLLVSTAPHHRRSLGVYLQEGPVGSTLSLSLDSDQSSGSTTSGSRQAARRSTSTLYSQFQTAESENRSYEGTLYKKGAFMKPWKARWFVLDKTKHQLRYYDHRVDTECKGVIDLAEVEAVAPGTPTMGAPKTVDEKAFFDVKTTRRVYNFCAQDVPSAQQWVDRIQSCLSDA
Sequence of UniProt Q9Y3Z3 (Q9Y3Z3 whole entry, looked up): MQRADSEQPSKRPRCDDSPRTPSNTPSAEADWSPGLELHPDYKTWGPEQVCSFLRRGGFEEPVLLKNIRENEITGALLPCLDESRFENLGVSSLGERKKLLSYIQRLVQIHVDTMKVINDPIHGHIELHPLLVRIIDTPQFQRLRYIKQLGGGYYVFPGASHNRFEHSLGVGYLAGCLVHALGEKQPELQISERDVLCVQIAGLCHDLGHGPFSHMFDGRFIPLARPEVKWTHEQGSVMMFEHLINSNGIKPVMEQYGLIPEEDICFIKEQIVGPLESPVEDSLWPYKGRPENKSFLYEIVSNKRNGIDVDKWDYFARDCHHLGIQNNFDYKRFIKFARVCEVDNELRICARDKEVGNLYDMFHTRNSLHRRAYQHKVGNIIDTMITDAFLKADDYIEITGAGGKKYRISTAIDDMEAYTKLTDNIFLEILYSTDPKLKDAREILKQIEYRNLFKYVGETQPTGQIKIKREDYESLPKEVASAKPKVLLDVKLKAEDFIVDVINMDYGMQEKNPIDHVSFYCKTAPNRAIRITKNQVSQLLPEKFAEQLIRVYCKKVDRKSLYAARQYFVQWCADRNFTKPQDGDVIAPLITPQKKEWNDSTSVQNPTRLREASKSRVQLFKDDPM
Sequence of UniProt Q9P0P0 (Q9P0P0 whole entry, looked up): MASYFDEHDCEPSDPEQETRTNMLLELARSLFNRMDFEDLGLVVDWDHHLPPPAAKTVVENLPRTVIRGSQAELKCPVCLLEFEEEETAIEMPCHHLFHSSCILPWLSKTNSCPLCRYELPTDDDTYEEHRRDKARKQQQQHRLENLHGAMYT
Sequence of UniProt Q53S08 (Q53S08 whole entry, looked up): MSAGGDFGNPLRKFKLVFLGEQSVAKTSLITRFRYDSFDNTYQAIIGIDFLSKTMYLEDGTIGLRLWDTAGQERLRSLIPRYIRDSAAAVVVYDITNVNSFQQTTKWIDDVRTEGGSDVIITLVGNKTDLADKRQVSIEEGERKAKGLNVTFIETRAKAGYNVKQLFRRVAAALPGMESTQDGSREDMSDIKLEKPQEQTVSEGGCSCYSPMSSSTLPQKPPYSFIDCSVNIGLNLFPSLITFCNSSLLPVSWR

Each target was assayed with CC1=C(C(CC(=O)N1)C2=CC=C(C=C2)C(F)(F)F)C(=O)NC3=C(C=C4C(=C3)C=NN4)F (assay: log2 fold change, soluble protein after heating vs DMSO (PISA); higher = thermal stabilisation; K562 lysate, 10 uM; active = over 0.2 and 3.5 SD of the protein, either way, in both replicates (recomputed)).
In short: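 K562 pellets were dounce-homogenised in PBS pH 7.4 with 1 mM MgCl2, and the crude extract at 1 mg/mL protein was treated with 10 μM compound for 30 min. Aliquots were heated for 3 min across 48°C-58°C, pooled, and brought to 0.5% NP-40 at 4°C; soluble protein was the supernatant after 21,000xg for 90 min. Soluble protein was quantified by TMTpro 16plex LC-MS/MS with channel sums equalised, and reported as log2 fold change in thermal stability against DMSO controls, with values from duplicates.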
In the case of SERPINI1 (UniProt Q99574), the log2 fold change is reported as 0.056 (inactive). For SASS6 (UniProt Q6UVJ0), the log2 fold change was 0.024 (inactive). With RPS6KB1 (UniProt P23443) the log2 fold change was 0 (inactive). For SAMHD1 (UniProt Q9Y3Z3), the log2 fold change was 0.003 (inactive). S100A11 (UniProt P31949) was tested, and the log2 fold change was -0.024 (inactive). With RTN4IP1 (UniProt Q8WWV3) the log2 fold change was -0.398 (active). For RIOK3 (UniProt O14730), the log2 fold change was -0.011 (inactive). For RAB6D (UniProt Q53S08), the log2 fold change was -0.113 (inactive). With RHAG (UniProt Q02094) the log2 fold change was 0.09 (inactive). For RIPK1 (UniProt Q13546), the log2 fold change was 0.001 (inactive). For RMC1 (UniProt Q96DM3), the log2 fold change was -0.017 (inactive). RAB21 (UniProt Q9UL25) was tested, and the log2 fold change was 0.019 (inactive). In the case of RABEPK (UniProt Q7Z6M1), the log2 fold change is reported as -0.009 (inactive). SCO1 (UniProt O75880) was tested, and the log2 fold change was 0.044 (inactive). With RINT1 (UniProt Q6NUQ1) the log2 fold change was -0.066 (inactive). For RDH14 (UniProt Q9HBH5), the log2 fold change was -0.031 (inactive). In the case of RPL31 (UniProt P62899), the log2 fold change is reported as -0.06 (inactive). RAF1 isoform 2 (UniProt P04049) was tested, and the log2 fold change was 0.092 (inactive). With RDX (UniProt P35241) the log2 fold change was -0.016 (inactive). RPS4X (UniProt P62701) was tested, and the log2 fold change was -0.026 (inactive). RIC1 (UniProt Q4ADV7) was tested, and the log2 fold change was -0.032 (inactive). In the case of RRM1 (UniProt P23921), the log2 fold change is reported as 0 (inactive). In the case of RNF123 (UniProt Q5XPI4), the log2 fold change is reported as -0.02 (inactive). In the case of RNF181 (UniProt Q9P0P0), the log2 fold change is reported as -0.056 (inactive). For RNF213, A0A0A0MTC1, the log2 fold change was 0.014 (inactive). RNF168 (UniProt Q8IYW5) was tested, and the log2 fold change was -0.071 (inactive). In the case of SAR1B (UniProt Q9Y6B6), the log2 fold change is reported as 0.154 (inactive). RFC2 (UniProt P35250) was tested, and the log2 fold change was -0.001 (inactive). In the case of SBF1 isoform 4 (UniProt O95248), the log2 fold change is reported as 0.045 (inactive). In the case of SERINC3 (UniProt Q13530), the log2 fold change is reported as -0.012 (inactive). In the case of RPS29 (UniProt P62273), the log2 fold change is reported as 0.086 (inactive). In the case of RPS26P11 (UniProt Q5JNZ5), the log2 fold change is reported as -0.013 (inactive). RFC5 (UniProt P40937) was tested, and the log2 fold change was -0.002 (inactive).
